Reference: the supplement of paper PMC9492666
Where a name gives a salt, the structure may show the parent alone.

Assays:
HCC1937 = test: relative cell viability, compound + RSL3, vs DMSO (fraction of DMSO control); higher = less growth inhibition; conditions: 72 h
MDA-MB-231 = test: as above; conditions: 72 h
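Further: breast cancer cell viability read out with the CCK-8 kit after co-treatment of each compound with the ferroptosis inducer RSL3.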

Row | SMILES | relative cell viability (HCC1937) | relative cell viability (MDA-MB-231)
1 | N=C(N)NC(=N)NCCc1ccccc1 [Phenformin hydrochloride] + COC(=O)c1ccc([C@H]2c3[nH]c4ccccc4c3C[C@H](C(=O)OC)N2C(=O)CCl)cc1 [RSL3] | 0.653 | 0.543
2 | CCOc1cc(CC(=O)N[C@@H](CC(C)C)c2ccccc2N2CCCCC2)ccc1C(=O)O [Repaglinide] + COC(=O)c1ccc([C@H]2c3[nH]c4ccccc4c3C[C@H](C(=O)OC)N2C(=O)CCl)cc1 [RSL3] | 0.598 | 0.656
3 | O=C1c2cc(CO)cc(O)c2C(=O)c2c(O[C@@H]3O[C@H](CO)[C@@H](O)[C@H](O)[C@H]3O)cccc21 [Aloe-emodin-8-O-beta-D-glucopyranoside] + COC(=O)c1ccc([C@H]2c3[nH]c4ccccc4c3C[C@H](C(=O)OC)N2C(=O)CCl)cc1 [RSL3] | 0.368 | 0.544
4 | C[N+](C)(C)CC(O)CC(=O)[O-] (stereo not drawn) [L(-)-Carnitine] + COC(=O)c1ccc([C@H]2c3[nH]c4ccccc4c3C[C@H](C(=O)OC)N2C(=O)CCl)cc1 [RSL3] | 0.621 | 0.523
5 | CN(CCOc1ccc(CC2SC(=O)NC2=O)cc1)c1ccccn1 (stereo not given) [Rosiglitazone] + COC(=O)c1ccc([C@H]2c3[nH]c4ccccc4c3C[C@H](C(=O)OC)N2C(=O)CCl)cc1 [RSL3] | 1.26 | 0.646
6 | O=C(O)c1cccnc1Nc1cccc(C(F)(F)F)c1 [Niflumic acid] + COC(=O)c1ccc([C@H]2c3[nH]c4ccccc4c3C[C@H](C(=O)OC)N2C(=O)CCl)cc1 [RSL3] | 0.734 | 0.53
7 | COc1cc([C@@H]2Oc3c(O)cc([C@H]4Oc5cc(O)cc(O)c5C(=O)[C@@H]4O)cc3[C@H]2CO)ccc1O [Silychristin] + COC(=O)c1ccc([C@H]2c3[nH]c4ccccc4c3C[C@H](C(=O)OC)N2C(=O)CCl)cc1 [RSL3] | 0.567 | 0.66
8 | CC1(C)CC[C@]2(C(=O)O[C@@H]3O[C@H](CO)[C@@H](O)[C@H](O)[C@H]3O)CC[C@]3(C)C(=CC[C@@H]4[C@@]5(C)CC[C@H](O[C@@H]6O[C@H](C(=O)O)[C@@H](O)[C@H](O)[C@H]6O[C@@H]6O[C@H](CO)[C@@H](O)[C@H](O)[C@H]6O)C(C)(C)[C@@H]5CC[C@]43C)[C@@H]2C1 [Ginsenoside Ro] + COC(=O)c1ccc([C@H]2c3[nH]c4ccccc4c3C[C@H](C(=O)OC)N2C(=O)CCl)cc1 [RSL3] | 0.375 | 0.478
9 | C=C(C)[C@@H]1CC[C@]2(CO)CC[C@]3(C)[C@H](CC[C@@H]4[C@@]5(C)CC[C@H](O)C(C)(C)[C@@H]5CC[C@]43C)[C@@H]12 [Betulin] + COC(=O)c1ccc([C@H]2c3[nH]c4ccccc4c3C[C@H](C(=O)OC)N2C(=O)CCl)cc1 [RSL3] | 0.619 | 0.453
10 | O=c1ccc2cc(O)c(O)cc2o1 [Esculetin] + COC(=O)c1ccc([C@H]2c3[nH]c4ccccc4c3C[C@H](C(=O)OC)N2C(=O)CCl)cc1 [RSL3] | 0.301 | 0.497
11 | O=c1oc2ccccc2cc1O [3-Hydroxycoumarin] + COC(=O)c1ccc([C@H]2c3[nH]c4ccccc4c3C[C@H](C(=O)OC)N2C(=O)CCl)cc1 [RSL3] | 0.587 | 0.682
12 | O=C(Nc1cccnn1)N1CCC(=Cc2cccc(Oc3ccc(C(F)(F)F)cn3)c2)CC1 + COC(=O)c1ccc([C@H]2c3[nH]c4ccccc4c3C[C@H](C(=O)OC)N2C(=O)CCl)cc1 [RSL3] | 0.686 | 0.601
13 | Cc1coc2c1C(=O)C(=O)c1c-2ccc2c(C)cccc12 [Tanshinone I] + COC(=O)c1ccc([C@H]2c3[nH]c4ccccc4c3C[C@H](C(=O)OC)N2C(=O)CCl)cc1 [RSL3] | 0.218 | 0.305
14 | Cc1c2c(=O)n(-c3ccccc3Cl)[nH]c2cc(=O)n1Cc1ccccn1 + COC(=O)c1ccc([C@H]2c3[nH]c4ccccc4c3C[C@H](C(=O)OC)N2C(=O)CCl)cc1 [RSL3] | 0.452 | 0.626
15 | O=S(=O)(O)c1ccc2cc(N=Nc3cc(S(=O)(=O)O)c4cccnc4c3O)ccc2c1 + COC(=O)c1ccc([C@H]2c3[nH]c4ccccc4c3C[C@H](C(=O)OC)N2C(=O)CCl)cc1 [RSL3] | 0.511 | 0.744
16 | CCC(C)(Oc1ccc(C2(c3ccc(OC(C)(CC)C(=O)O)cc3)CCCCC2)cc1)C(=O)O (stereo not given) [Clinofibrate] + COC(=O)c1ccc([C@H]2c3[nH]c4ccccc4c3C[C@H](C(=O)OC)N2C(=O)CCl)cc1 [RSL3] | 0.561 | 0.452
17 | CC1=C(C)C(=O)C(C(CCCCCC(=O)O)c2ccccc2)=C(C)C1=O (stereo not given) [Seratrodast] + COC(=O)c1ccc([C@H]2c3[nH]c4ccccc4c3C[C@H](C(=O)OC)N2C(=O)CCl)cc1 [RSL3] | 0.948 | 0.578
18 | CN(CCOc1ccc(CC2SC(=O)NC2=O)cc1)c1ccccn1 (stereo not given) [Rosiglitazone maleate] + COC(=O)c1ccc([C@H]2c3[nH]c4ccccc4c3C[C@H](C(=O)OC)N2C(=O)CCl)cc1 [RSL3] | 0.758 | 0.516

Row | SMILES | relative cell viability (HCC1937) | relative cell viability (MDA-MB-231)
19 | Cc1c(C)c2c(c(C)c1O)CCC(C)(COc1ccc(CC3SC(=O)NC3=O)cc1)O2 (stereo not given) [Troglitazone] + COC(=O)c1ccc([C@H]2c3[nH]c4ccccc4c3C[C@H](C(=O)OC)N2C(=O)CCl)cc1 [RSL3] | 0.431 | 0.686
20 | CC(C)(Oc1ccc(CCNC(=O)c2ccc(Cl)cc2)cc1)C(=O)O [Bezafibrate] + COC(=O)c1ccc([C@H]2c3[nH]c4ccccc4c3C[C@H](C(=O)OC)N2C(=O)CCl)cc1 [RSL3] | 0.594 | 0.518
21 | O=C(O)C(O)Cc1ccc(O)c(O)c1 (stereo not given) [Sodium Danshensu] + COC(=O)c1ccc([C@H]2c3[nH]c4ccccc4c3C[C@H](C(=O)OC)N2C(=O)CCl)cc1 [RSL3] | 0.631 | 0.545
22 | Cc1ccc(/C=C2\SC(=S)N(CCCCCC(=O)Nc3ccc(C(=O)O)c(O)c3)C2=O)cc1 + COC(=O)c1ccc([C@H]2c3[nH]c4ccccc4c3C[C@H](C(=O)OC)N2C(=O)CCl)cc1 [RSL3] | 0.632 | 0.577
23 | CCC(CC)CC1(C(=O)Nc2ccccc2SC(=O)C(C)C)CCCCC1 [Dalcetrapib] + COC(=O)c1ccc([C@H]2c3[nH]c4ccccc4c3C[C@H](C(=O)OC)N2C(=O)CCl)cc1 [RSL3] | 0.654 | 0.684
24 | CCCCCCCCCCCCC/C=C/[C@@H](O)[C@@H](N)CO + COC(=O)c1ccc([C@H]2c3[nH]c4ccccc4c3C[C@H](C(=O)OC)N2C(=O)CCl)cc1 [RSL3] | 0.0823 | 0.167
25 | COc1cc(N2CCN(C)CC2)ccc1Nc1ncc2c(n1)N(C1CCC1)C(=O)N(c1c(C)cccc1C)C2 + COC(=O)c1ccc([C@H]2c3[nH]c4ccccc4c3C[C@H](C(=O)OC)N2C(=O)CCl)cc1 [RSL3] | 0.334 | 0.747
26 | Cc1cc(C)c(S(=O)(=O)N(CCc2cccc(Br)c2)Cc2ccc(-c3cccc(S(C)(=O)=O)c3)cc2)c(C)c1 + COC(=O)c1ccc([C@H]2c3[nH]c4ccccc4c3C[C@H](C(=O)OC)N2C(=O)CCl)cc1 [RSL3] | 0.636 | 0.475
27 | CC(C)=CCC[C@](C)(O)[C@H]1CC[C@]2(C)[C@@H]1[C@H](O)C[C@@H]1[C@@]3(C)CC[C@H](O)C(C)(C)[C@@H]3[C@@H](O)C[C@]12C [(20S)-Protopanaxatriol] + COC(=O)c1ccc([C@H]2c3[nH]c4ccccc4c3C[C@H](C(=O)OC)N2C(=O)CCl)cc1 [RSL3] | 0.762 | 0.672
28 | OC[C@H]1O[C@@H](Oc2cc(O)cc(/C=C/c3ccc(O)cc3)c2)[C@H](O)[C@@H](O)[C@@H]1O [Polydatin] + COC(=O)c1ccc([C@H]2c3[nH]c4ccccc4c3C[C@H](C(=O)OC)N2C(=O)CCl)cc1 [RSL3] | 0.749 | 0.608
29 | O=C(O)c1cccc(N=Nc2c(O)[nH]c3ccc(S(=O)(=O)NCc4ccc(F)cc4)cc23)c1 + COC(=O)c1ccc([C@H]2c3[nH]c4ccccc4c3C[C@H](C(=O)OC)N2C(=O)CCl)cc1 [RSL3] | 0.516 | 0.611
30 | Nc1ncnc2c1ncn2C1OC(COP(=O)(O)O)C(O)C1O (stereo not given) [Adenosine 5'-monophosphate monohydrate] + COC(=O)c1ccc([C@H]2c3[nH]c4ccccc4c3C[C@H](C(=O)OC)N2C(=O)CCl)cc1 [RSL3] | 0.932 | 0.622
31 | CCNC1(C(N)=O)CCN(c2ncnc3c2nc(-c2ccccc2Cl)n3-c2ccc(Cl)cc2)CC1 [Otenabant] + COC(=O)c1ccc([C@H]2c3[nH]c4ccccc4c3C[C@H](C(=O)OC)N2C(=O)CCl)cc1 [RSL3] | 0.659 | 0.39
32 | CC(C)(Oc1ccc(C2CC2(Cl)Cl)cc1)C(=O)O (stereo not given) [Ciprofibrate] + COC(=O)c1ccc([C@H]2c3[nH]c4ccccc4c3C[C@H](C(=O)OC)N2C(=O)CCl)cc1 [RSL3] | 0.787 | 0.706
33 | O=C(c1ccc(-c2nc3ccc(F)cc3o2)cc1)N1CCN(C(=O)C2(O)CC2)CC1 + COC(=O)c1ccc([C@H]2c3[nH]c4ccccc4c3C[C@H](C(=O)OC)N2C(=O)CCl)cc1 [RSL3] | 0.398 | 0.683
34 | Cc1cc(N2C[C@@H](C)N[C@@H](C)C2)ncc1-c1ccc(-c2nc3c(ccn3C)c(=O)[nH]2)cc1 + COC(=O)c1ccc([C@H]2c3[nH]c4ccccc4c3C[C@H](C(=O)OC)N2C(=O)CCl)cc1 [RSL3] | 0.496 | 0.682
35 | C/C=C(\CC[C@@H](C)[C@H]1CC[C@H]2[C@@H]3CC=C4C[C@@H](O)CC[C@]4(C)[C@H]3CC[C@]12C)C(C)C [Fucosterol] + COC(=O)c1ccc([C@H]2c3[nH]c4ccccc4c3C[C@H](C(=O)OC)N2C(=O)CCl)cc1 [RSL3] | 0.476 | 0.694
